The source of these data is PubChem BioAssay (NCI).

SMILES strings stand for the structures. The panel holds about 83,000 compounds, 20% with a hit somewhere; the sample as a whole holds those more often.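 Growth was measured after 48 h exposure to one concentration of compound in 96-well plates. Values under 10 count as active.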 Values without a mark were called inactive. Activity calls are given as the source filed them.

Some test systems named below: NCI-H23 lung; NCI-H226 lung; HOP-62 NSCLC; NCI-H460 lung; HOP-92 NSCLC; NCI-H522 lung; A549/ATCC NSCLC; 786-0 renal; COLO 205 colon; NCI-H322M lung.
What all share (assay): NCI-60 one-dose screen, 48 h (100 = growth as untreated, 0 = no growth, -100 = all killed)
What all share (settings): 10 µM unless noted

As to `CNC(=O)c1cc(Oc2ccc3nc(NC(C)=O)sc3c2)ccn1`, the growth with NCI-H23 lung is 103%; with NCI-H226 lung it was 101%; in the test on HOP-62 NSCLC, 109%; with NCI-H460 lung, 104%; in the test on HOP-92 NSCLC, 99.9%; with NCI-H522 lung, 104%. The growth in the test on A549/ATCC NSCLC is 102%; in the test with 786-0 renal, 94.6%; in the test on COLO 205 colon, 105%.
As to `COc1ccc(-c2nc(SCC(C)C)nc(N/N=C\c3ccc(F)cc3)c2C#N)cc1`, the growth in the test with NCI-H23 lung was 97.4%; with NCI-H226 lung it was 81.4%; in the test on HOP-62 NSCLC, 109%; with NCI-H460 lung, 25.7%; in the test with HOP-92 NSCLC, 89.9%; in the test with NCI-H522 lung it was 107%. The values for the growth with A549/ATCC NSCLC, in the test on 786-0 renal and with COLO 205 colon were 69.9%, 83% and 94.8%, respectively.
Regarding `CCNc1nc(-c2ccc(Cl)c(OC)c2)c(-c2ccnc(NCCCNS(=O)(=O)c3ccc(Cl)cc3)n2)s1`, the growth with NCI-H23 lung was 83.7%; with NCI-H226 lung, 72.2%; in the test with NCI-H322M lung, 101%; with HOP-62 NSCLC, 61.7%; with HOP-92 NSCLC it was 20.9%; in the test with NCI-H522 lung it was 28.9%. For the same compound, the growth with A549/ATCC NSCLC was 44.9%; in the test with 786-0 renal, 54.3%; with COLO 205 colon it was 11.7%.
As to `CC(=O)N(N=Nc1ccccc1)c1cccc2ccccc12`, the growth with NCI-H23 lung was 86.9%; in the test on NCI-H226 lung, 92.5%; in the test with HOP-62 NSCLC it was 90.5%; with NCI-H460 lung, 55.7%; with HOP-92 NSCLC it was 96.5%; with NCI-H522 lung it was 75.1%. The growth is 97.4% in the test on A549/ATCC NSCLC, 97.6% with 786-0 renal and 91.9% in the test with COLO 205 colon.
As to `CCN1CCN(c2cc(C(=O)Nc3nc(-c4cc(OC)c(OC)c(OC)c4)cs3)cc(C(F)(F)F)c2)CC1`, the growth in the test with NCI-H23 lung was 79.4%; in the test with NCI-H226 lung, 86.8%; with HOP-62 NSCLC it was 82.7%; with NCI-H460 lung it was 57.3%; with HOP-92 NSCLC, 42.2%; in the test with NCI-H522 lung, 67.6%. Moreover, the growth is 81.1% with A549/ATCC NSCLC, 49.1% with 786-0 renal and 58.2% in the test on COLO 205 colon.
Consider `CC(C)c1ccc(COCc2cc(CN3CCCC3)c(O)c3ncccc23)cc1`, for which the growth in the test on NCI-H23 lung was 8.78% (active); in the test on NCI-H226 lung it was -6.04% (active); with HOP-62 NSCLC, 2.49% (active); in the test with NCI-H460 lung, -40.8% (active); in the test on HOP-92 NSCLC it was -5.15% (active); in the test on NCI-H522 lung, -40.1% (active). For the same compound, the growth with A549/ATCC NSCLC was 7.74% (active); in the test on 786-0 renal it was -15.4% (active); with COLO 205 colon it was 18.9%.
As for `O=C1c2cccnc2C(=O)c2c1c(C(=O)NCCCN1CCCCC1)c1ccccn21`, the growth in the test with NCI-H23 lung was -36.1% (active); in the test on NCI-H226 lung it was -39.8% (active); in the test with NCI-H322M lung, -35.9% (active); in the test on HOP-62 NSCLC, -37.5% (active); in the test on HOP-92 NSCLC, -30.5% (active); in the test with NCI-H522 lung, -51% (active). The growth in the test with A549/ATCC NSCLC was -42.9% (active); in the test with 786-0 renal, 5.99% (active); in the test on COLO 205 colon, -82.2% (active).
Consider `O=C1COCCN1c1ccc(Nc2nc(Cl)nc(OCc3cn(Cc4ccccc4)nn3)n2)cc1`, for which the growth in the test on NCI-H23 lung is 87.2%; in the test with NCI-H226 lung it was 95.1%; in the test on HOP-62 NSCLC, 87.5%; with NCI-H460 lung, 107%; in the test with HOP-92 NSCLC, 82.5%; with NCI-H522 lung it was 76.5%. Also, the growth is 95.7% in the test on A549/ATCC NSCLC, 101% in the test on 786-0 renal and 105% in the test with COLO 205 colon.
For `Cn1c(=O)c2[nH]c(N/N=C/c3ccccc3Br)nc2n(C)c1=O`, the growth in the test with NCI-H23 lung is 107%; in the test on NCI-H226 lung, 110%; in the test on HOP-62 NSCLC it was 112%; with NCI-H460 lung, 110%; in the test with HOP-92 NSCLC, 104%; in the test with NCI-H522 lung, 89.7%. The figures for the growth in the test with A549/ATCC NSCLC, in the test with 786-0 renal and in the test with COLO 205 colon were 101%, 96.9% and 137%, respectively.
Turning to `O=C(Nc1nn(-c2ccc(Cl)cc2Cl)nc1-c1ccccc1)c1ccccc1`, the growth in the test on NCI-H23 lung was 97.2%; in the test with NCI-H226 lung, 98.6%; in the test with HOP-62 NSCLC it was 77.3%; in the test on NCI-H460 lung it was 107%; with HOP-92 NSCLC, 86.9%; with NCI-H522 lung, 87.2%. In addition, the growth in the test with A549/ATCC NSCLC was 94.7%; with 786-0 renal, 94.3%; in the test with COLO 205 colon, 99.3%.
Turning to `CCN(CC)C(=S)SC(SC(=S)N(CC)CC)C(=O)c1nnn(-c2ccc([N+](=O)[O-])cc2)c1C`, the growth is 104% with NCI-H226 lung; 98.5% in the test with NCI-H322M lung; 97.3% in the test with HOP-62 NSCLC; 73.9% in the test on NCI-H460 lung; 89.5% with HOP-92 NSCLC; 79.5% in the test with NCI-H522 lung. Moreover, the growth in the test on A549/ATCC NSCLC was 95.9%; with 786-0 renal it was 94.2%; in the test with COLO 205 colon, 95.2%.
Regarding `CN(C)CCCC1(c2ccc(F)cc2)OCc2cc(-c3cncc4ccccc34)ccc21` (configuration not stated), the growth in the test with NCI-H226 lung was 77.2%; in the test on NCI-H322M lung, 51.5%; in the test on HOP-62 NSCLC, 65%; in the test on NCI-H460 lung it was 10.6%; with HOP-92 NSCLC, 49.5%; with NCI-H522 lung, 42.9%. Also, the growth in the test on A549/ATCC NSCLC is 46.9%; in the test on 786-0 renal, 46.8%; with COLO 205 colon, 16.3%.
As to `C[C@@H]1CCC[C@H]1CC(N)C(=O)O` (some centres not stated), the growth with NCI-H226 lung was 101%; in the test with HOP-62 NSCLC, 107%; in the test with HOP-92 NSCLC, 98.2%; in the test on NCI-H522 lung, 105%; with A549/ATCC NSCLC, 110%; in the test with 786-0 renal, 104%. For the same compound, the growth with COLO 205 colon was 116%.
For the compound `COc1ccc(-c2cn(-c3cc(OC)c(OC)c(OC)c3)c(=O)n2C(C)=O)cc1`, the growth with NCI-H226 lung is 88.1%; in the test with NCI-H322M lung, 99.6%; with HOP-62 NSCLC, 83.7%; in the test with NCI-H460 lung, 106%; with HOP-92 NSCLC, 94.2%; with NCI-H522 lung, 73.5%. For the same compound, the growth in the test on A549/ATCC NSCLC is 91.8%; in the test with 786-0 renal, 35.4%; in the test on COLO 205 colon it was 119%.
`N#CC1=C(c2ccc(Cl)cc2)Nc2c(c(-c3ccc(Cl)cc3)nn2-c2ccccc2)C12C(=O)Nc1ccc(Cl)cc12` (configuration not stated): the growth is 67% with NCI-H226 lung; 65% with HOP-62 NSCLC; 35.5% with NCI-H460 lung; -3.13% (active) with HOP-92 NSCLC; 25.7% in the test on NCI-H522 lung; 31% in the test on A549/ATCC NSCLC. For the same compound, the growth was 59.1% in the test on 786-0 renal and 51% in the test with COLO 205 colon.
